Shown is part of a subset that was picked to be rich in hits.
Cruzain inh Det: inhibitors of Trypanosoma cruzi cruzain with detergent | Potency, µM, for inactives: max response, negative = inhibition, actives largely listed as inhibitors | purified cruzain, Z-FR-AMC fluorescence, 0.01% Triton | AID 1478 | 200,000 compounds, 0.43% hits;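 further: plate controls were neutral wells for no effect and buffer without enzyme for full effect; nearly all actives have a fitted effect of over 40% in size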
Target sequence (P25779 123-467 limits assumed): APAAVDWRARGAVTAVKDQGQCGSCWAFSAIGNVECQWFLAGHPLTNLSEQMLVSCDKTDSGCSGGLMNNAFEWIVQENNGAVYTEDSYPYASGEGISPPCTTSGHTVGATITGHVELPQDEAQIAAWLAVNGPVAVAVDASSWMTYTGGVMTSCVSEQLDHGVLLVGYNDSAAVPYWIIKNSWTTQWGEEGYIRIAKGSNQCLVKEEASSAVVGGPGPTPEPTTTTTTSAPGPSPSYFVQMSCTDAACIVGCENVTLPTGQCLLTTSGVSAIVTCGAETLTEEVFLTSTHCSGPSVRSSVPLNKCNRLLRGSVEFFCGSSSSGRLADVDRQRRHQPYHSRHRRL
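Cysteine protease activity tested under reducing, mildly acidic conditions (100 mM sodium acetate pH 5.5, 5 mM DTT) plus 0.01% Triton X-100. Cruzain 1.5 nM; substrate Z-FR-AMC 2 uM; 15 min compound preincubation at room temperature.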
Cruzain inh noDet: blocks cruzain activity in detergent-free assay; P25779; purified cruzain, Z-FR-AMC fluorescence, no detergent; Potency, µM, for inactives: max response, negative = inhibition, most hits filed as inhibitors; 200,000 compounds, 2.3% hits; AID 1476;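 further: plate controls were enzyme without inhibitor for no effect and buffer without enzyme for full effect; nearly all actives have a fitted effect of over 40% in size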
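Purified cruzain at 1.5 nM, pre-incubated 15 min with compound at room temperature in 100 mM sodium acetate pH 5.5, 5 mM DTT, 0.00005% Triton X-100. Reaction started with 2 uM Z-FR-AMC; AMC fluorescence increase over 60 s gives rate.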
NS1 function inh: influenza NS1 inhibition; Potency, µM (doses to about 46.1 µM), for inactives: top-dose activity, positive = more growth; 270,000 compounds, 0.4% hits; calls by dose curve; further: actives are rising curves; nearly all actives have a fitted effect of over 50% in size
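Growth recovery, yeast-based: influenza A NS1 expressed in S. cerevisiae causes slow growth, and suppressors are detected by OD600. The parent strain without NS1 is used as positive control.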
Numbers without * were called inactive; ? = inconclusive; · = no result given. Unless noted, the call rests on the fitted dose curve; in most records, active means well fitted curve in the direction sought with a large enough effect; inconclusive means small, poorly fitted or top-dose-only effect, or another doubt; inactive means no such curve, though single readings can be large; an effect the other way counts as inactive or inconclusive. Potency means the concentration at half of the fitted maximal effect.

SMILES	Cruzain inh Det	Cruzain inh noDet	NS1 function inh
CCOC(=O)Nc1ccc2c(CN3C(=O)NC4(CCCC4)C3=O)cc(=O)oc2c1	-23%	-8%	9%
CCN(CC)CCNC(=O)c1cc2c(=O)n(C)c3ccccc3c2n1C	-17%	1%	7%
O=C(NC(Cc1ccccc1)C(=O)Oc1ccc2c(C(F)(F)F)cc(=O)oc2c1)OCc1ccccc1 (stereo not given)	11µM*	?	-14%
Cc1ccc(CNc2oc(-c3ccco3)nc2S(=O)(=O)c2ccccc2)cc1	?	32µM*	-11%
COC(=O)c1c(C)oc2ccc(N(C(=O)Oc3ccccc3)S(=O)(=O)c3ccc(Cl)c([N+](=O)[O-])c3)cc12	-3%	7.9µM*	24%
CC(=O)c1cccc(NC(=O)N2CC(C)OC(C)C2)c1 (stereo not given)	·	·	3%
CC(Oc1ccc(Br)cc1)C(=O)Nc1ncn[nH]1 (stereo not given)	1%	11%	·
O=C(CSc1nc2ccccc2c(=O)n1-c1ccccc1)N1CCc2ccccc2C1	-6%	7%	-32%
CCOc1ccccc1NC(=O)CSC1=C(C#N)C(c2ccco2)C(C(=O)Nc2nc3ccccc3s2)=C(C)N1 (stereo not given)	-9%	7.9µM*	14%
CC1CCc2c(sc3nc(SCc4nc(-c5ccccc5)no4)n(C)c(=O)c23)C1 (stereo not given)	·	·	-45%
CCOc1ccc(Oc2nc(NC)nc(N3CCOCC3)n2)nn1	1%	-5%	·
CC(C)C(C)NC(=O)Cn1cnc2c(oc3ccccc32)c1=O (stereo not given)	·	·	-14%
CCOc1ccc(C2N(c3ccc(OC)cc3)C(=O)C3CCCN32)cc1OC (stereo not given)	2%	-2%	25%
CC(OC(=O)c1ccc(NS(=O)(=O)c2ccc3[nH]c(=O)[nH]c3c2)cc1)C(=O)Nc1ccc(Cl)cc1 (stereo not given)	·	·	13%
CC(=O)C1=C(C)NC(SCC(=O)c2cc(Cl)ccc2Cl)=C(C#N)C1c1ccco1 (stereo not given)	-18%	25µM*	15%
COc1ccc(N2C(=O)CSC23C(=O)N(Cc2ccccc2F)c2ccccc23)cc1Cl (stereo not given)	-8%	?	·
Cc1ccc(CSC2=Nc3ccccc3C3=NC(CC(=O)NCc4cccs4)C(=O)N23)c(C)c1 (stereo not given)	-4%	-1%	·
C=C(C)CSc1nnc([C@@H](N)Cc2c[nH]c3ccccc23)o1	-5%	2%	11%
Cc1cc(Nc2sc(C(=O)c3ccc(F)cc3)c(N)c2C(=O)Nc2ccc(F)cc2)ccc1Cl	-6%	?	·
O=[N+]([O-])c1ccc(N/N=C\c2ccccc2OCc2ccccc2)cc1	-3%	25µM*	-5%
CC(C)C(=O)NC(=S)Nc1nnn(C)n1	-1%	11%	12%
CC(=O)c1ccc(-c2nnc(CCC(=O)N3CCCC(C(=O)CC(C)C)C3)o2)s1 (stereo not given)	·	·	5%
COC(C(=O)Nc1cccc(F)c1)c1ccccc1 (stereo not given)	9%	-4%	3%
Cc1cc(NC(=O)CN(c2cccc(C)c2C)S(=O)(=O)c2ccccc2)ccc1Br	-3%	6.3µM*	·
O=C(Nc1ccc(F)c(Cl)c1)C1CCCN(c2ncnc3onc(-c4ccc(F)cc4)c23)C1 (stereo not given)	-1%	-1%	·
SMILES	Cruzain inh Det	Cruzain inh noDet	NS1 function inh
O=C(Cn1c(=O)sc2ccccc21)Nc1ccc(S(=O)(=O)N2CCCCC2)cc1	-5%	32µM*	?
CCc1ccc(OCC(=O)NC(=S)Nc2ccc(C)cc2C)c(Br)c1	6%	13µM*	-7%
Cc1cc(C)cc(-n2ccn3cnnc3c2=O)c1	-3%	0%	·
COc1cccc(/C=N/NC(N)=S)c1OCc1ccccc1Cl	-19%	?	5%
CN(Cc1cccc(F)c1)C(=O)c1cccc(S(=O)(=O)N2CCN(Cc3ccccc3)CC2)c1	·	·	-34%
COc1cccc(Nc2nc(-c3cccc(N4C(=O)c5ccccc5C4=O)c3)cs2)c1	6%	7.9µM*	?
CCC1=NN(C(=O)Cc2ccc([N+](=O)[O-])cc2)C(O)(c2ccncc2)C1 (stereo not given)	·	·	0%
O=C(c1ccco1)N1CCN(Cc2nnnn2CC2CCCO2)CC1 (stereo not given)	·	·	1%
COc1ccccc1/C=C(\NC(=O)c1ccc(OC)c(OC)c1)C(=O)Nc1cccc([N+](=O)[O-])c1	-3%	9%	?
Nc1ccccc1-c1nnc(SCc2ccccc2Cl)[nH]c1=O	-1%	-12%	-71%
O=C(Cn1nnc(-c2ccccc2F)n1)N1CCCCC1	·	·	-8%
CCCNc1c(NC(=O)C2CCC(C)CC2)c(=O)oc2ccccc12 (stereo not given)	·	·	0%
CCN(C(=O)c1cc2cc(OC)ccc2oc1=O)c1ccccc1	8%	-7%	-21%
Cc1ccc(N2C(=O)C(Cl)=C(N3CCOCC3)C2=O)cc1Cl	7.1µM*	7.9µM*	3%
Cc1cc(-c2csc(NC(=O)c3ccc(C#N)cc3)n2)c(C)n1Cc1ccccc1	-1%	10µM*	17%
Nc1nonc1-c1nc2ccccc2n1Cc1c(Cl)cccc1Cl	-4%	25µM*	·
CCOc1ccccc1NC(=O)c1ccccc1-c1nc(-c2ccccc2)no1	-1%	4%	-45%
COc1ccc(C(=O)Nc2cc(Cl)ccc2Cl)c(OC)n1	1%	-17%	-1%
COc1ccc(NC(=O)Cc2nnc(SCC(=O)c3ccccc3)n2C)cc1	·	·	4%
Cc1cc(-c2nc3ncccc3o2)ccc1N	28µM*	?	-22%
CCCc1cc(N2CCN(c3ccc(OC)cc3)CC2)n2cnnc2n1	-3%	1%	·
COc1cc(NC(=O)COc2ccc(Cl)cc2)ccc1-c1cc2ccccc2oc1=O	0%	5µM*	?
CCCCC(=O)O[C@H]1CC[C@H]2[C@@H]3CCc4cc(O)ccc4[C@H]3CC[C@]12C	-4%	-11%	9%
NC(=O)C1CCN(c2nc(C3CC3)nc3c2nnn3Cc2ccccc2Cl)CC1	1%	?	-9%
CCCOc1ccc(C(=O)Nc2cccc(NC(=O)c3ccc(Cl)cc3Cl)c2)cc1	2%	?	·
SMILES	Cruzain inh Det	Cruzain inh noDet	NS1 function inh
O=C(Nc1ccc2oc(-c3ccc4ccccc4c3)nc2c1)c1ccc(Cl)c(Cl)c1	0%	-3%	·
CCCc1nn2c(=O)cc(COc3cccc(NC(=O)c4ccco4)c3)nc2s1	·	·	11%
CCOC(=O)[C@H]1O[C@@H]1C(=O)N[C@@H](CC(C)C)C(=O)NCCC(C)C	·	·	2%
O=C(Nc1nnc(COc2ccc(F)cc2)s1)c1cccs1	-1%	25µM*	3%
N#CC1=C2N=C(N)c3ccccc3N2C2=C(C(=O)CCC2)C1c1ccc(F)cc1 (stereo not given)	·	·	2%
COc1ccc(-c2cc(N)n(S(=O)(=O)c3c(F)c(F)c(F)c(F)c3F)n2)cc1OC	-14%	-2%	-95%
COc1ccc(-c2csc(N3C(=O)C4C5c6ccccc6C(c6ccccc65)[C@@H]4C3=O)n2)cc1 (stereo not given in full)	2%	10µM*	-5%
O=C(Nc1ccc2ccccc2c1)c1cn(-c2ccccc2)nc1-c1cccs1	-1%	20µM*	8%
CC1CCCCC1NC(=O)c1ccncc1 (stereo not given)	·	·	-3%
CC1CCC(NC(=O)c2ccc(CS(=O)(=O)c3c(Cl)cccc3Cl)o2)CC1 (stereo not given)	0%	2%	·
Cc1cc(C)n(-c2cc(N3CCN(S(=O)(=O)c4ccc(Br)cc4)CC3)ccc2[N+](=O)[O-])n1	-6%	?	?
Cc1ccc(-n2nnnc2SCC(=O)c2cc(C)n(CC3CCCO3)c2C)cc1 (stereo not given)	-1%	12%	-5%
CCN1C(c2ccccc2)=C(c2ccccc2)S/C1=C/C=C1\SC(=S)N(C)C1=O	-6%	10µM*	4%
CCn1c(NC(=O)Nc2cccc(C)c2C)cc2sccc21	-1%	25µM*	12%
